The record followed here is the supplement of paper PMC10037445.

Over roughly 2,900 compounds, “NF-kB SEAP reporter activity, fold change vs agonist alone” has its median near 0.99; the highest 2% begin near 2.6. The sample as a whole holds a higher share of the highest values than the screen did.

The subject of assay [1] is RAW-Dual. Kind of assay: NF-kB SEAP reporter activity, fold change vs agonist alone; cytotoxicity flag (confluency mask): not cytotoxic; higher = enhanced NF-kB activity. The method, boiled down: (§1)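 After 50 nL of library stock was delivered by pin tool to RAW-Dual macrophages (50,000 cells/well, DMEM, 384-well plates), a PRR agonist was added 1 h later and the plates were kept at 37 °C, 5% CO2. Twenty hours later, IRF was read from supernatant by QuantiLuc luminescence and NF-κB by QuantiBlue absorbance at 620 nm. Reporter activity is stated as fold change over agonist-alone wells. Wells with IncuCyte confluency under 70% of agonist controls in both mask sets were counted as cytotoxic.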

Assay [2] relates to RAW-Dual. Kind of assay: NF-kB SEAP reporter activity, fold change vs agonist alone; higher = enhanced NF-kB activity. An outline of the steps:
as §1

In assay [3] the test system is RAW-Dual. Kind of assay: NF-kB SEAP reporter activity, fold change vs agonist alone; cytotoxicity flag (confluency mask): cytotoxic (confluency <70% of control); higher = enhanced NF-kB activity. The method, boiled down:
as §1

[4] abbreviates: agonist: ODN 1826 (TLR9) 0.5 ug/mL.
Where [5] appears, read: agonist: Pam2CSK4 (TLR2/6) 0.1 ug/mL.
[6] abbreviates: agonist: Pam3CSK4 (TLR2/1) 0.1 ug/mL.
Where [7] appears, read: library stock concentration (final ~1000-fold dilution): 10 mM, cytotoxicity flag (confluency mask): not cytotoxic, agonist: Imiquimod (TLR7) […].
The mark [8] stands for this setting: library stock concentration (final ~1000-fold dilution): 10 mM, cytotoxicity flag (confluency mask): not cytotoxic, agonist: MPLA (TLR4) […].

As to `O=C(O)CC(C(=O)O)N1C(=O)/C(=C2/C(=O)Nc3ccc(Br)cc32)SC1=S` (configuration not stated) (library stock concentration (final ~1000-fold dilution): 10 mM), the “NF-kB SEAP reporter activity” value in the assay with RAW-Dual [1] (agonist: LPS (TLR4) 0.1 ug/mL) was 0.98; in the assay with RAW-Dual [1] (setting [4]), 1.56; in the assay with RAW-Dual [1] (setting [5]), 1.02; in the assay with RAW-Dual [1] (setting [6]), 1.06.
As to `O=C(O)CC(C(=O)O)N1C(=O)/C(=C2/C(=O)Nc3ccc(Br)cc32)SC1=S` (configuration not stated), the entries for the “NF-kB SEAP reporter activity” value in the assay with RAW-Dual [2] (setting [7]) and with RAW-Dual [2] (setting [8]) were 1.33 and 1.72, respectively.
For `COc1ccccc1Oc1c(NS(=O)(=O)c2ccc(C(C)(C)C)cc2)nc(-c2ncccn2)nc1OCCO.O` (library stock concentration (final ~1000-fold dilution): 10 mM), the “NF-kB SEAP reporter activity” value amounted to 1.15 in the assay with RAW-Dual [1] (agonist: LPS (TLR4) 0.1 ug/mL), 1.01 with RAW-Dual [1] (setting [4]), 1.06 in the assay on RAW-Dual [1] (setting [5]) and 1.1 in the assay with RAW-Dual [1] (setting [6]).
`COc1ccccc1Oc1c(NS(=O)(=O)c2ccc(C(C)(C)C)cc2)nc(-c2ncccn2)nc1OCCO.O`: the entries for the “NF-kB SEAP reporter activity” value in the assay with RAW-Dual [2] (setting [7]) and in the assay on RAW-Dual [2] (setting [8]) were 1.02 and 1.1, respectively.
In the case of `CC(C)OC(=O)CCC/C=C\CC1C(O)CC(O)C1CCC(O)CCc1ccccc1` (configuration not stated), the “NF-kB SEAP reporter activity” value in the assay with RAW-Dual [2] (setting [8]) turned out to be 1.43.
Turning to `CC(C)OC(=O)CCC/C=C\CC1C(O)CC(O)C1CCC(O)CCc1ccccc1` (configuration not stated) (library stock concentration (final ~1000-fold dilution): 10 mM), the “NF-kB SEAP reporter activity” value in the assay with RAW-Dual [1] (agonist: LPS (TLR4) 0.1 ug/mL) turned out to be 1.4; in the assay with RAW-Dual [1] (setting [4]), 0.911; with RAW-Dual [1] (setting [5]), 1.1; in the assay on RAW-Dual [1] (setting [6]), 0.929.
On the same counts, the results for `Cc1c[nH]c(C=C2C(=O)Nc3ccccc32)c1CCC(=O)O` (library stock concentration (final ~1000-fold dilution): 10 mM) are 0.665, 0.926, 0.983 and 0.647.
On to `COc1cc(OC)c(/C=C2/C(=O)Nc3ccccc32)c(OC)c1`, for which the figures for the “NF-kB SEAP reporter activity” value in the assay on RAW-Dual [2] (setting [7]) and in the assay with RAW-Dual [2] (setting [8]) were 1.62 and 1.67, respectively.
In the case of `COc1ccc(C(=C2C(=O)Nc3ccccc32)c2ccc(OC)cc2)cc1` (library stock concentration (final ~1000-fold dilution): 10 mM), the “NF-kB SEAP reporter activity” value in the assay with RAW-Dual [1] (agonist: LPS (TLR4) 0.1 ug/mL) was determined as 1.04; in the assay with RAW-Dual [1] (setting [4]) it was 0.585; with RAW-Dual [1] (setting [5]), 0.692; in the assay with RAW-Dual [1] (setting [6]), 0.323.
For `COc1ccc(C(=C2C(=O)Nc3ccccc32)c2ccc(OC)cc2)cc1`, the “NF-kB SEAP reporter activity” value came to 0.748 with RAW-Dual [2] (setting [7]) and 0.978 in the assay with RAW-Dual [2] (setting [8]).
`COc1cc(OC)c(/C=C2/C(=O)Nc3ccccc32)c(OC)c1` (library stock concentration (final ~1000-fold dilution): 10 mM): the “NF-kB SEAP reporter activity” value in the assay with RAW-Dual [1] (agonist: LPS (TLR4) 0.1 ug/mL) is 3.21; in the assay on RAW-Dual [1] (setting [4]), 2.56; in the assay with RAW-Dual [1] (setting [5]), 1.33; in the assay with RAW-Dual [1] (setting [6]), 1.92.
For `Cc1c[nH]c(C=C2C(=O)Nc3ccccc32)c1CCC(=O)O`, the “NF-kB SEAP reporter activity” value in the assay on RAW-Dual [2] (setting [7]) is 0.662; in the assay with RAW-Dual [2] (setting [8]) it was 0.848.
With `NC(N)=NCCCC(N)C(=O)NC(CCCN=C(N)N)C(=O)N1CCCC1C(=O)N1CC(O)CC1C(=O)NCC(=O)NC(Cc1cccs1)C(=O)NC(CO)C(=O)N1Cc2ccccc2CC1C(=O)N1C(C(=O)NC(CCCN=C(N)N)C(=O)O)CC2CCCCC21` (configuration not stated) (library stock concentration (final ~1000-fold dilution): 2 mM water), the “NF-kB SEAP reporter activity” value in the assay on RAW-Dual [1] (agonist: LPS (TLR4) 0.1 ug/mL) was determined as 0.985; with RAW-Dual [1] (setting [4]), 1.06; in the assay on RAW-Dual [1] (setting [5]), 1.1; in the assay on RAW-Dual [1] (setting [6]) it was 0.962.
Consider `NC(N)=NCCCC(N)C(=O)NC(CCCN=C(N)N)C(=O)N1CCCC1C(=O)N1CC(O)CC1C(=O)NCC(=O)NC(Cc1cccs1)C(=O)NC(CO)C(=O)N1Cc2ccccc2CC1C(=O)N1C(C(=O)NC(CCCN=C(N)N)C(=O)O)CC2CCCCC21` (configuration not stated), for which the “NF-kB SEAP reporter activity” value was 0.945 with RAW-Dual [2] (library stock concentration (final ~1000-fold dilution): 2 mM water, cytotoxicity flag (confluency mask): not cytotoxic, agonist: Imiquimod (TLR7) […]) and 1.05 with RAW-Dual [2] (library stock concentration (final ~1000-fold dilution): 2 mM water, cytotoxicity flag (confluency mask): not cytotoxic, agonist: MPLA (TLR4) […]).
Take `CC12CC(O)C3CC1(O[C@@H]1O[C@H](CO)[C@@H](O)[C@H](O)[C@H]1O)C3(COC(=O)c1ccccc1)C(=O)O2` (some centres not stated) (library stock concentration (final ~1000-fold dilution): 10 mM): the “NF-kB SEAP reporter activity” value in the assay with RAW-Dual [1] (agonist: LPS (TLR4) 0.1 ug/mL) turned out to be 1.24; in the assay on RAW-Dual [1] (setting [4]) it was 1.12; in the assay on RAW-Dual [1] (setting [5]) it was 1.1; in the assay on RAW-Dual [1] (setting [6]), 1.06.
As for `CC12CC(O)C3CC1(O[C@@H]1O[C@H](CO)[C@@H](O)[C@H](O)[C@H]1O)C3(COC(=O)c1ccccc1)C(=O)O2` (some centres not stated), the “NF-kB SEAP reporter activity” value with RAW-Dual [2] (setting [7]) and in the assay with RAW-Dual [2] (setting [8]) was 1.03 throughout.
As to `CNCCCC1c2ccccc2C=Cc2ccccc21.Cl`, the “NF-kB SEAP reporter activity” value in the assay on RAW-Dual [2] (library stock concentration (final ~1000-fold dilution): 10 mM, cytotoxicity flag (confluency mask): cytotoxic (confluency <70% of control), agonist: Imiquimod (TLR7) […]) turned out to be 1.28; with RAW-Dual [2] (library stock concentration (final ~1000-fold dilution): 10 mM, cytotoxicity flag (confluency mask): cytotoxic (confluency <70% of control), agonist: MPLA (TLR4) […]), 1.62.
Take `CNCCCC1c2ccccc2C=Cc2ccccc21.Cl` (library stock concentration (final ~1000-fold dilution): 10 mM): the “NF-kB SEAP reporter activity” value with RAW-Dual [3] (agonist: LPS (TLR4) 0.1 ug/mL) came out at 0.947; in the assay on RAW-Dual [3] (setting [4]) it was 0.644; with RAW-Dual [3] (setting [5]), 0.63; with RAW-Dual [3] (setting [6]), 0.687.
In the case of `CCCCNc1ccc(C(=O)OCCN(C)C)cc1.Cl`, the “NF-kB SEAP reporter activity” value in the assay with RAW-Dual [2] (setting [7]) came out at 0.843; with RAW-Dual [2] (setting [8]), 1.04.
Turning to `CCCCNNC(=O)c1ccc(Br)cc1` (library stock concentration (final ~1000-fold dilution): 10 mM), the “NF-kB SEAP reporter activity” value in the assay with RAW-Dual [1] (agonist: LPS (TLR4) 0.1 ug/mL) was 3.15; in the assay on RAW-Dual [1] (setting [4]) it was 2.18; in the assay on RAW-Dual [1] (setting [5]) it was 0.64; in the assay on RAW-Dual [1] (setting [6]) it was 0.656.
As for `CCCCNNC(=O)c1ccc(Br)cc1`, the “NF-kB SEAP reporter activity” value in the assay on RAW-Dual [2] (setting [7]) is 1.95; in the assay on RAW-Dual [2] (setting [8]) it was 2.28.
As to `O=C(CCNNC(=O)c1ccncc1)NCc1ccccc1` (library stock concentration (final ~1000-fold dilution): 10 mM), the “NF-kB SEAP reporter activity” value in the assay with RAW-Dual [1] (agonist: LPS (TLR4) 0.1 ug/mL) was determined as 0.997; in the assay with RAW-Dual [1] (setting [4]) it was 1.03; with RAW-Dual [1] (setting [5]), 0.962; with RAW-Dual [1] (setting [6]), 0.955.
For `CCCCNc1ccc(C(=O)OCCN(C)C)cc1.Cl` (library stock concentration (final ~1000-fold dilution): 10 mM) the same measures were 1.38, 0.759, 1.13 and 1.17.
Turning to `O=C(CCNNC(=O)c1ccncc1)NCc1ccccc1`, the “NF-kB SEAP reporter activity” value with RAW-Dual [2] (setting [7]) came to 0.939; with RAW-Dual [2] (setting [8]), 1.
In the case of `CS(=O)(=O)n1cc2c(n1)CN(C1COC(c3cc(F)ccc3F)C(N)C1)C2` (configuration not stated) (library stock concentration (final ~1000-fold dilution): 10 mM), the “NF-kB SEAP reporter activity” value in the assay on RAW-Dual [1] (agonist: LPS (TLR4) 0.1 ug/mL) is 1.1; with RAW-Dual [1] (setting [4]) it was 0.91; with RAW-Dual [1] (setting [5]), 1; with RAW-Dual [1] (setting [6]) it was 0.974.
`CS(=O)(=O)n1cc2c(n1)CN(C1COC(c3cc(F)ccc3F)C(N)C1)C2` (configuration not stated): the “NF-kB SEAP reporter activity” value with RAW-Dual [2] (setting [7]) is 0.931; in the assay on RAW-Dual [2] (setting [8]) it was 1.03.
